{"source": "PubChem BioAssay AID720550", "about": "(National Center for Advancing Translational Sciences (NCATS), 2013)", "note": "Inconclusive results are not listed. Unmarked numbers belong to inactive results. Active and inactive are the calls of the source. The call rests on the fitted dose curve; in most records, active means well fitted curve in the direction sought with a large enough effect; inconclusive means small, poorly fitted or top-dose-only effect, or another doubt; inactive means no such curve, though single readings can be large or run the other way."}
{"test": "qHTS for Inhibitors of Bloom's syndrome helicase (BLM): Thiazole Orange DNA Binding Counterscreen for SAR.", "settings": "fluorescence; Potency: Thiazole orange DNA displacement; series mostly up to 57.1 µM; activity change, negative = displacement: at the top concentration", "from_the_text": "Human RecQ DNA helicases participate in maintenance of genome stability and DNA repair. While other types of helicases have been explored as targets for drug development, members of the RecQ family have remained less well characterized. Mutations of the Bloom helicase gene have been associated with the rare human genetic disease called Bloom syndrome. […] Moreover, identified inhibitors can be used in cells and animal models to examine the consequences of inhibition on the survival of cancer cells where it has been shown that BLM plays an important role.\nA fluorescence-based, biochemical assay in 1536 well format was developed to evaluate inhibition of BLM DNA unwinding activity. This assay was used to screen the MLPCN library. The resulting compounds were subjected to orthogonal and secondary biochemical assays to triage the initial hits, to classify compounds based on mode of action and to derive structure activity relationships (SARs) of candidate effectors. The Thiazole Orange (ThO) DNA binding (TO-binding) is used to eliminate inhibitors that operate via nonspecific DNA binding. This displacement assay is miniaturized for a 1536-well format and utilizes a ThO dye bound to unlabeled DNA. Inactivation or no significant activity is the desired outcome for this assay.\nNIH Chemical Genomics Center [NCGC]\nNIH Molecular Libraries Probe Centers Network [MLPCN]\nAssay Submitter (PI): Opher Gileadi, Structural Genomics Consortium, University of Oxford, UK\nCompounds were added to a 4 uL mixture of 50 nM DNA and 100 nM ThO via pintool transfer. The fluorescence signal (excitation 480 nm, emission 530 nm) was measured after 15 min incubation at room temperature using the ViewLux CCD imager.", "units": {"activity change, negative = displacement": "%"}}
{"smiles": "O=C(Nc1ccc(-c2cn[nH]c2)c(C(F)(F)F)c1)Nc1nnc(-c2ccncc2)s1", "activity change, negative = displacement": 35.2}
{"smiles": "O=C(Nc1ccc(F)c(C(F)(F)F)c1)Nc1cccc(-c2ccncc2)n1", "activity change, negative = displacement": 122}
{"smiles": "N#Cc1cc(NC(=O)Nc2nnc(-c3ccncc3)s2)ccc1Br", "activity change, negative = displacement": -29.5}
{"smiles": "O=C(Nc1ccc(Cl)c(C(F)(F)F)c1)Nc1cccc(-c2ccncc2)n1", "activity change, negative = displacement": 76.7}
{"smiles": "O=C(Nc1ccc2ccccc2c1)Nc1nnc(-c2ccncc2)s1", "activity change, negative = displacement": -2.58}
{"smiles": "O=C(Nc1ccc(-c2nc3ccccc3[nH]2)cc1)Nc1ccc2c(c1)CCCO2", "activity change, negative = displacement": 91.4}
{"smiles": "O=C(Nc1ccc(Cl)nc1)Nc1nnc(-c2ccncc2)s1", "activity change, negative = displacement": 6.38}
{"smiles": "O=C(Nc1ccc(F)c(C(F)(F)F)c1)Nc1nnc(-c2cccnc2)s1", "activity change, negative = displacement": -2.96}
{"smiles": "O=C(Nc1ccc(Br)c(Br)c1)Nc1nnc(-c2cccnc2)s1", "activity change, negative = displacement": 89.9}
{"smiles": "O=c1c(Nc2ccc(Br)c(Br)c2)c(Nc2nnc(-c3ccncc3)s2)c1=O", "Potency": "10.2 µM (active)"}
{"smiles": "Cc1cc(NC(=O)Nc2cccc(-c3ccncc3)n2)ccc1Cl", "Potency": "inactive"}
{"smiles": "CCOc1ccc(NC(=O)Nc2ccc(-c3nc4ccccc4[nH]3)cc2)cc1", "activity change, negative = displacement": 71.7}
{"smiles": "O=C(Nc1ccc(Cl)c([N+](=O)[O-])c1)Nc1nnc(-c2ccncc2)s1", "Potency": "0.513 µM (active)"}
{"smiles": "CC(=O)c1cccc(NC(=O)Nc2nnc(-c3ccncc3)s2)c1", "activity change, negative = displacement": 218}
{"smiles": "O=C(Nc1ccc2ccccc2c1)Nc1nnc(-c2ccccc2)s1", "activity change, negative = displacement": 93}
{"smiles": "O=C(Nc1ccc2ccccc2c1)Nc1nnc(-c2ccccc2F)s1", "activity change, negative = displacement": 2.78}
{"smiles": "O=C(Nc1ccc(Cl)c([N+](=O)[O-])c1)Nc1cccc(-c2ccncc2)n1", "activity change, negative = displacement": -18.5}
{"smiles": "O=C(Nc1ccc(N2CCOCC2)c(C(F)(F)F)c1)Nc1nnc(-c2ccncc2)s1", "Potency": "4.08 µM (active)"}
{"smiles": "O=C(Nc1ccc(Cl)c(C(F)(F)F)c1)Nc1nnc(-c2ccncc2)s1", "activity change, negative = displacement": 13.6}
{"smiles": "O=C(Nc1ccc(F)c(C(F)(F)F)c1)Nc1nc(-c2ccncc2)cs1", "activity change, negative = displacement": 96.9}
{"smiles": "COc1ccc(OC)c(-c2nnc(NC(=O)Nc3ccc4ccccc4c3)s2)c1", "activity change, negative = displacement": 37.6}
{"smiles": "O=c1c(Nc2ccc(Cl)c(Cl)c2)c(Nc2nnc(-c3ccncc3)s2)c1=O", "Potency": "4.57 µM (active)"}
{"smiles": "Cc1ccc(-c2nnc(NC(=O)Nc3ccc4ccccc4c3)s2)cc1", "activity change, negative = displacement": 18.5}
{"smiles": "O=C(NCc1ccccc1)Nc1nnc(-c2ccncc2)s1", "activity change, negative = displacement": -0.576}
{"smiles": "CC(C)(C)c1ccc(-c2nnc(NC(=O)Nc3ccc4ccccc4c3)s2)cc1", "activity change, negative = displacement": 12.2}
{"smiles": "O=C(Nc1ccc(-c2nc3ccccc3[nH]2)cc1)Nc1ccc2c(c1)OCCO2", "activity change, negative = displacement": 2.09}
{"smiles": "O=C(Nc1ccc(-n2cncn2)c(F)c1)Nc1nnc(-c2ccncc2)s1", "activity change, negative = displacement": -0.894}
{"smiles": "O=C(Nc1ccc2ccccc2c1)Nc1nnc(-c2cccnc2)s1", "activity change, negative = displacement": 7.64}
{"smiles": "O=C(Nc1ccc(-n2ccnc2)c(F)c1)Nc1nnc(-c2ccncc2)s1", "activity change, negative = displacement": -6.18}
{"smiles": "N#Cc1cc(NC(=O)Nc2nnc(-c3ccncc3)s2)ccc1Cl", "activity change, negative = displacement": -24}
{"smiles": "O=C(Nc1ccc2c(c1)OCO2)Nc1nnc(-c2ccncc2)s1", "activity change, negative = displacement": -28.2}
{"smiles": "O=C(Nc1ccc(Cl)c(Cl)c1)N1CCN(c2ccncc2)CC1", "activity change, negative = displacement": 4.41}
{"smiles": "O=C(Nc1ccc(Cl)c(Cl)c1)Nc1ccc(-c2ccncc2)s1", "activity change, negative = displacement": -4.46}
{"smiles": "CCOC(=O)c1cccc(NC(=O)Nc2nnc(-c3ccncc3)s2)c1", "activity change, negative = displacement": 91.3}
{"smiles": "N#CN/C(=N\\c1nnc(-c2ccncc2)s1)Nc1ccc(F)c(C(F)(F)F)c1", "activity change, negative = displacement": -23.3}
{"smiles": "O=C(Nc1ccc(-c2nc3ccccc3[nH]2)cc1)Nc1ccc2occc2c1", "activity change, negative = displacement": 32.4}
{"smiles": "O=C(Nc1nnc(-c2ccncc2)s1)Nc1ccc(Cl)cc1F", "activity change, negative = displacement": 61.6}
{"smiles": "Cc1cc(NC(=O)Nc2nnc(C3CCCCC3)s2)ccc1F", "activity change, negative = displacement": 4.58}
{"smiles": "O=C(Nc1ccc(Br)cc1)Nc1nnc(-c2ccncc2)s1", "activity change, negative = displacement": 62.4}
{"smiles": "N/C(=N\\c1nnc(-c2ccncc2)s1)Nc1ccc(F)c(C(F)(F)F)c1", "Potency": "inactive"}
